Source: PubChem BioAssay
HT1080 IDH1KD tx = HT-1080 IDH1 knockdown cell toxicity (counter line); hit rate 2% among 360,000; Potency, µM (doses to about 46.1 µM), usual class: cytotoxic; HT-1080 IDH1 knockdown viability, ATP luminescence, 48 h
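Viability of IDH1-knockdown HT-1080 fibrosarcoma cells was assessed by CellTiter-Glo after 48 h at 37 °C with titrated compound; concentration-effect curves were classified by fit quality and response size.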
KB-V1 cytotox = KB-V1 MDR subline cytotoxicity | KB-V1 MDR cells viability, CellTiter-Glo, 72 h | Potency, µM (titrated, usually from 46.1 µM), actives largely listed as cytotoxic | hit rate 3.4% among 400,000 | AID 1347076; further: nearly all actives have a fitted effect of over 60% in size
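KB-V1, DMEM (no phenol red) + 10% FBS; cpd pin-transferred, titration series; 72 h, 37 degrees C; CellTiter-Glo, luminescence. Data normalized, curve-fit.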
HT1080NT lethal = kills 2HG-producing HT-1080-NT fibrosarcoma cells; Potency, µM (series often up to 46.1 µM), usual class: cytotoxic; HT-1080-NT fibrosarcoma viability, CellTiter-Glo ATP luminescence, 48 h; hit rate 1.6% among 360,000;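 further: NT is the 2HG producing partner of a matched IDH1 knockdown line; nearly all actives have a fitted effect of over 55% in size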
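HT-1080-NT; 750 cells/well; 5% FBS RPMI; 48 h compound, 37 degrees C; CellTiter-Glo luminescence; curve fitting and curve-class assignment.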
IL-1B inflam inh = inhibitors of inflammasome signaling (IL-1 beta secretion); THP-1 LPS/ATP IL-1B secretion, AlphaLISA, 16 h; hits give low values; activity change, % at 57.5 µM; hit rate 4.7% among 360,000; AID 743279; in the data active means activity change below about -50%; inconclusive means mostly about -30% to -49%
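THP-1 cells pretreated 1 hr with compounds (up to 57.5 uM final), then stimulated with LPS (250 ng/mL final) plus ATP (1.25 mM final); secreted IL-1B measured by AlphaLISA after 16 hr, decreased signal indicating inhibition.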
KB-3-1 cytotox = KB-3-1 parental cell cytotoxicity | KB-3-1 viability, CellTiter-Glo ATP luminescence, 72 h | Potency, µM (highest dose often 46.1 µM), most hits filed as cytotoxic | hit rate 1.4% among 400,000 | AID 1347075; further: nearly all actives have a fitted effect of over 60% in size
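KB-3-1 parental drug-naive adenocarcinoma cells in DMEM/10% FBS, incubated 72 h at 37 C with pin-transferred compounds across a concentration series. Viability by CellTiter-Glo luminescence; concentration-response curves fitted after normalization.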
Each line names hits and unclear results; the compound was inactive in the other large screens; ! = a repeat was not active. The list is not random: actives were taken first. Their share in the collection is about 8.8%. Unless noted, the call rests on the fitted dose curve; in most records, active means well fitted curve in the direction sought with a large enough effect; inconclusive means small, poorly fitted or top-dose-only effect, or another doubt; inactive means no such curve, though single readings can be large; an effect the other way counts as inactive or inconclusive.

COc1ccccc1N1CCN(C2CCCC(C)C2)CC1 (stereo not drawn)	none
Cc1cccc(N/C(N)=N/c2nc(C)cc(C)n2)c1	KB-V1 cytotox inconclusive, IL-1B inflam inh -108.6, KB-3-1 cytotox inconclusive
NC(=O)c1ccsc1NC(=O)c1ccc([N+](=O)[O-])o1	HT1080 IDH1KD tx inconclusive, KB-V1 cytotox inconclusive, HT1080NT lethal inconclusive, IL-1B inflam inh -68, KB-3-1 cytotox inconclusive
Cc1ccc(CN2CCN(/N=C/c3ccc(C)s3)CC2)c(C)c1	KB-V1 cytotox 16.4µM
CCNC(=O)C1(C)CCCN(Cc2cc3ccccc3o2)C1 (stereo not drawn)	HT1080NT lethal inconclusive
Cc1ccc2c(CC(=O)Nc3ccc(S(=O)(=O)N4CCCCC4)cc3)coc2c1C	KB-V1 cytotox inconclusive (no result: HT1080 IDH1KD tx, HT1080NT lethal, IL-1B inflam inh)
O=C(CN1CCN(C(c2ccccc2)c2ccccc2)CC1)NCc1ccccc1	none
O=C(NCc1ccco1)/C(=C/c1ccc(C(F)(F)F)cc1)c1nc2ccccc2[nH]1	IL-1B inflam inh -73, KB-3-1 cytotox inconclusive
COC(=O)Nc1ccc2c(c1)N(C(=O)CCN1CCOCC1)c1ccccc1S2	none
Cc1ccc2c(c1)CCCN2C(=O)c1c(C)noc1C	none
CCC(=O)N1CCC1(C)C(=O)Nc1ccccc1 (stereo not drawn)	none
COc1cc(CNC2CCCCCCC2)cc(Br)c1OCC#N	HT1080 IDH1KD tx inconclusive, KB-V1 cytotox 23µM
c1ccc2sc(NC3=NCN(C4CCCCC4)CN3)nc2c1	none
CCOc1ccc(Br)cc1/C(C)=N\NC1=NCCN1	HT1080 IDH1KD tx inconclusive, KB-V1 cytotox inconclusive, HT1080NT lethal 20.6µM, IL-1B inflam inh -80.5, KB-3-1 cytotox 6.51µM
O=c1cc(O)c2sc(Nc3ccc(F)c(Cl)c3)nc2[nH]1	KB-3-1 cytotox 21µM
Oc1[nH]c2ccccc2c1N=Nc1nc2ccccc2s1	none
Cc1ccc(N2CCN(S(=O)(=O)c3ccc4oc(=O)ccc4c3)CC2)cc1Cl	none
CCOc1c(Br)cc(CNC2CCCCCCC2)cc1OC	KB-V1 cytotox inconclusive, IL-1B inflam inh -94, KB-3-1 cytotox inconclusive
COC(=O)c1nnn(CC(=O)NC(=O)Nc2ccccc2)c1C(=O)OC	IL-1B inflam inh -70
CCCN1CCN(CCNC(=O)Nc2cc(C)ccc2C)CC1	none
c1ccc(CN2CCN(CCOCCOc3cccc4ccccc34)CC2)cc1	HT1080 IDH1KD tx inconclusive, KB-V1 cytotox inconclusive, HT1080NT lethal 16.4µM, IL-1B inflam inh -81.2
CCOC(=O)c1cnc2ccc(C(=O)OC)cc2c1Nc1ccccc1CC	KB-V1 cytotox inconclusive (no result: HT1080 IDH1KD tx, HT1080NT lethal, IL-1B inflam inh)
COc1ccccc1/C=C/c1nc(S(=O)(=O)c2ccccc2)c(N(C)C)o1	IL-1B inflam inh -62
O=C(COC(=O)COc1ccc(Cl)cc1)NC1CC1	none
CC(=O)N1CCN(C(=O)c2[nH]c(C(F)(F)F)nc2-c2ccccc2)CC1	none
c1ccc(C[n+]2csc3ccccc32)cc1	HT1080 IDH1KD tx inconclusive, HT1080NT lethal inconclusive, IL-1B inflam inh -53
COc1ccccc1Cc1c(C(C)(C)C)nc2c3ccccc3ccn12	HT1080 IDH1KD tx 13µM, HT1080NT lethal inconclusive, IL-1B inflam inh inconclusive, KB-3-1 cytotox inconclusive
N#Cc1cnn(-c2cccc(Cl)c2)c1-n1cccc1	none
CCC(C(=O)Nc1ccc(C(=O)OC)cc1)n1c(=O)c(-c2ccccc2NC(C)=O)nc2ccccc21 (stereo not drawn)	none (no result: HT1080 IDH1KD tx, HT1080NT lethal, IL-1B inflam inh)
COc1ccc(NC(=O)N(C)[C@H]2C[C@H]3c4[nH]c5ccc(-c6ccc7c(c6)OCO7)cc5c4CCN3C[C@H]2[C@H](C)O)cc1	HT1080 IDH1KD tx 23µM, HT1080NT lethal 23µM, KB-3-1 cytotox inconclusive
O=C(NCCc1c[nH]c2ccccc12)c1ccc2c(c1)OCO2	none
CCOC(=O)Cn1c(=O)oc2cc(S(=O)(=O)Nc3ccc(F)cc3)ccc21	none
O=C(O)c1cc2c(s1)-c1ccccc1CC2	none
COC(=O)c1cc(NC(=S)Nc2cc(Cl)cc(Cl)c2)cc(C(=O)OC)c1	IL-1B inflam inh -81, KB-3-1 cytotox inconclusive
CCN(CC)C(=O)c1ccc2nc(-c3ccccc3)c(-c3ccccc3)nc2c1	KB-V1 cytotox 4.11µM, KB-3-1 cytotox inconclusive
Cc1cc(NC(=O)c2ccccc2)n(-c2nc3ccccc3[nH]2)n1	none
C/C(=N\Nc1nc2ccccc2[nH]1)c1cc2ccccc2o1	HT1080 IDH1KD tx inconclusive, KB-V1 cytotox inconclusive, HT1080NT lethal inconclusive, IL-1B inflam inh -95, KB-3-1 cytotox inconclusive
COCCNC(=S)N=Nc1c(O)[nH]c2ccc([N+](=O)[O-])cc12	HT1080 IDH1KD tx 25.9µM
CCN(CC)C(=O)c1cccc(-c2csc(C(O)c3ccc(F)c(OC)c3)n2)c1 (stereo not drawn)	HT1080 IDH1KD tx inconclusive, KB-V1 cytotox inconclusive, HT1080NT lethal 1µM
CC1CCCCN1S(=O)(=O)Cc1ccccc1Cl (stereo not drawn)	none
CC1(C)Cc2nc3sc4c(SCC(=O)NCc5ccco5)ncnc4c3cc2CO1	HT1080 IDH1KD tx 2.6µM, KB-V1 cytotox inconclusive, HT1080NT lethal inconclusive, KB-3-1 cytotox 4.6µM
Cc1ccc(C)c(NC(=O)c2cnn(-c3ccccc3)c2C)c1	IL-1B inflam inh -58
O=C(CSc1nc2c(sc3ccccc32)c(=O)n1CCO)NCc1ccco1	none
S=c1[nH]nc(CSCCOc2ccc(Cl)cc2Cl)o1	KB-V1 cytotox inconclusive
CCC(C)(C)n1nnnc1C(c1cc2cc(OC)ccc2[nH]c1=O)N1CCc2ccccc21 (stereo not drawn)	KB-V1 cytotox 18µM, KB-3-1 cytotox inconclusive
CCN1CCN(Cc2ccc(NC(=O)c3cc(NC(=O)C(=O)c4c[nH]c5ccccc45)cc(OC)c3)cc2C(F)(F)F)CC1	HT1080 IDH1KD tx inconclusive, KB-V1 cytotox inconclusive, HT1080NT lethal 16µM, IL-1B inflam inh -80, KB-3-1 cytotox inconclusive
COc1cc(SC)ccc1C(=O)Nc1ccc(C)cc1	KB-V1 cytotox inconclusive, IL-1B inflam inh -57, KB-3-1 cytotox inconclusive
CCOC(=O)CCCc1sc(N)nc1-c1[nH]c(=O)[nH]c1C	IL-1B inflam inh -83
O=c1c(-c2ccc(Cl)cc2)cnc2n1CCS2	none
C=CCC1(CC=C)CC(Cc2cnccn2)N(C(=O)OC(C)(C)C)C1 (stereo not drawn)	none
Cc1ccc2cc(CN(CCCO)S(=O)(=O)c3ccccc3F)c(=O)[nH]c2c1C	IL-1B inflam inh -59
